# Compound activity (PubChem BioAssay)
# Sampled rows, rich in hits. Any-hit rate of the full collection: about 21%.
# RORgamma inh: qHTS for inhibitors of ROR gamma transcriptional activity | Potency, µM (titrated, usually from 53.6 µM), usual class: inhibitors | Drosophila S2 Gal4-RORgamma UAS-luciferase reporter, 20 h | Nuclear receptor ROR-gamma (Mus musculus), P51450 | 310,000 tested, 5.4% active; also: nearly all actives have a fitted effect of over 60% in size
# Target sequence (P51450 whole entry, looked up, the tested form may be a part): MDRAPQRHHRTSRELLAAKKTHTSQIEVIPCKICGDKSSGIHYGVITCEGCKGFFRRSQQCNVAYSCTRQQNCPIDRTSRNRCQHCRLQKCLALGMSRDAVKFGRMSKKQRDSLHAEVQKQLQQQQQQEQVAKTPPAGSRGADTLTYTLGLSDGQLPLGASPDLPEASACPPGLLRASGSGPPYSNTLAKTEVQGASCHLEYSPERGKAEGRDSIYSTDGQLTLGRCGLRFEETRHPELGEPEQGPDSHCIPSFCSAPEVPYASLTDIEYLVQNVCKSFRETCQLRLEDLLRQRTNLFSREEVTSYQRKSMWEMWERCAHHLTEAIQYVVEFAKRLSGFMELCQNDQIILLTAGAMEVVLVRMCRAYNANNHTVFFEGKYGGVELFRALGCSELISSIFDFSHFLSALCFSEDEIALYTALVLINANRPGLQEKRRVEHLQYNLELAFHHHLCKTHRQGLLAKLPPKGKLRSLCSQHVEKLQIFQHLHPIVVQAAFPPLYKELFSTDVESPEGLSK
#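 Luciferase reporter read in Schneider cells carrying Gal4-RORγ (mouse) and UAS-Photinus luciferase; cells given compound 1 h before 700 uM copper sulfate induction, then incubated 20 h at ambient temperature.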
# ELG1 repair inh: qHTS screen for small molecules that inhibit ELG1-dependent DNA repair in human embryonic kidney (HEK293T) cells expressing luciferase-tagged ELG1 | HEK293T ELG1-luciferase reporter, luminescence, 16 h; DNA damage induced by 5-fluorouridine | Potency, µM (top dose mostly 46.1 µM), most hits filed as inhibitors | 330,000 tested, 2.3% active; also: nearly all actives have a fitted effect of over 55% in size
#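 In this reporter screen, reduction of luminescence relative to DMSO vehicle indicated activity. Compounds and 5-fluorouridine were added together to 2,000 cells per well, incubated for 16 hr at 37 °C, then developed with ONE-Glo.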
# DT40 TDP1 CPT: qHTS for Inhibitors of human tyrosyl-DNA phosphodiesterase 1 (TDP1): qHTS in cells in presence of CPT | chicken DT40 Tdp1-/-;hTDP1 cells + 20 nM CPT, ATP luminescence, 48 h | 420,000 tested, 12% active | Potency, µM (highest dose often 46.2 µM), usual class: inhibitors; also: nearly all actives have a fitted effect of over 55% in size
#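 Cell growth measured by CellTiter-Glo luminescence after a minimum 48 h, 37 C compound exposure with 20 nM CPT in Tdp1-knockout DT40 cells stably expressing hTDP1, seeded 400/well; qHTS titration format.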
# DT40 TDP1 no CPT: qHTS for Inhibitors of human tyrosyl-DNA phosphodiesterase 1 (TDP1): qHTS in cells in absence of CPT. AID 686978, 2013. Potency, µM (doses to about 46.2 µM), usual class: inhibitors. 420,000 tested, 15% active. DT40 Tdp1-/- hTDP1 cells, no CPT, ATP luminescence, 48 h; also: nearly all actives have a fitted effect of over 55% in size
#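 Growth of hTDP1-complemented DT40 Tdp1-knockout cells is measured by ATP luminescence after at least 48 hr compound exposure at 37 °C, with DMSO substituting for the 20 nM CPT used in the parallel screen.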
# Gal4-VP16 FLuc: VP16 counterscreen qHTS for inhibitors of ROR gamma transcriptional activity | Drosophila S2 Gal4-VP16 UAS-luciferase, luminescence, 20 h | 310,000 tested, 3.5% active | Potency, µM (series often up to 53.6 µM), usual class: inhibitors;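 also: Gal4-VP16 expression switched on by copper sulfate through the metallothionein promoter; nearly all actives have a fitted effect of over 50% in size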
# IL1B secr inh: qHTS for Inhibitors of Inflammasome Signaling: IL-1-beta AlphaLISA Primary Screen; THP-1 LPS/ATP IL-1B secretion, AlphaLISA, 16 h; hits give low values; activity change, % at 57.5 µM; 360,000 tested, 4.7% active; in the data active = activity change below about -50%; inconclusive = mostly about -30% to -49%
#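 THP-1 cells pretreated 1 hr with compounds (up to 57.5 uM final), then stimulated with LPS (250 ng/mL final) plus ATP (1.25 mM final); secreted IL-1B measured by AlphaLISA after 16 hr, decreased signal indicating inhibition.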
# Hits are given with their value; i = inactive; ? = inconclusive; nt = not tested or not shown; [ ] = dose if it differs, or a comment. Unless noted, calls follow the shape of the dose curve; as a rule, active = well fitted curve in the direction sought with a large enough effect; inconclusive = small, poorly fitted or top-dose-only effect, or another doubt; inactive = no such curve, though single readings can be large; an effect the other way counts as inactive or inconclusive.
SMILES,RORgamma inh,ELG1 repair inh,DT40 TDP1 CPT,DT40 TDP1 no CPT,Gal4-VP16 FLuc,IL1B secr inh
Cc1ccc(OCc2cc(C(=O)NC(C)Cc3cnccn3)no2)cc1C (stereo unspecified),i,i,?,?,i,i
COC(=O)C[C@H]1CC[C@@H]2[C@H](COC[C@H](O)CN2S(=O)(=O)c2ccccc2OC)O1,nt,nt,i,i,nt,i
COc1ccc(Br)cc1C(=O)Nc1cccc2ccc(C)nc12,nt,nt,i,i,nt,nt
O=C(/C=C/c1ccccc1)NCCO,i,nt,?,?,i,nt
COC(=O)C1=CN(c2cccc(C(F)(F)F)c2)C=C(C(=O)OC)C1c1ccc(O)c(OC)c1,i,?,?,?,i,-51
COc1cc2nc(CN3CCC(Cc4ccccc4)CC3)[nH]c(=O)c2cc1OC,11µM,i,?,?,i,i
Cc1ccc(NC(=O)Cn2cccc2)c(Br)c1,i,?,i,i,i,i
CC(C)(C)c1cc(CCC(=O)NCC2CCCO2)cc(C(C)(C)C)c1O (stereo unspecified),i,i,i,i,i,i
Cc1noc(C)c1Cn1c(C)c(C(=O)NCc2ccc3c(c2)OCCO3)sc1=O,nt,nt,8.2µM,16µM,nt,i
CC(NC(=S)NCc1ccc(F)cc1)C12CC3CC(CC(C3)C1)C2 (stereo unspecified),1.78µM,i,?,14.6µM,5.01µM,-84.0
CC(=O)c1cc(C(=O)N2CCc3c([nH]c4ccccc34)C2C2CCCCC2)[nH]n1 (stereo unspecified),i,?,i,?,i,i
COc1cccc(CNCCCSc2nnnn2C)c1OC,nt,nt,i,i,nt,nt
COc1ccc([N+](=O)[O-])cc1NCC(=O)Nc1cc(S(=O)(=O)N2CCCCC2)ccc1C,nt,?,15µM,23µM,nt,i
Cn1cccc1Cc1nnc(SCC(=O)Nc2cccc(F)c2)n1CCc1ccccc1,i,?,23µM,?,i,i
CC1CN(S(=O)(=O)c2cccc(C(=O)NN3CCN(C)CC3)c2)CC(C)O1 (stereo unspecified),i,i,i,i,i,i
COc1ccc(-c2nnc(NC(=O)c3ccc(F)cc3)o2)cc1,0.11µM,?,2.9µM,?,?,i
CSCCC(NS(=O)(=O)c1ccc2c(c1)oc(=O)n2C)C(=O)N1CCN(c2ccc(C(C)=O)cc2)CC1 (stereo unspecified),nt,nt,i,i,nt,nt
O=c1[nH][nH]c2c1[C@H](c1ccc(Cl)cc1)O[C@H](C1CCCC1)C2,nt,nt,?,?,nt,i
CC(C)CC(=O)Nc1cccc(-c2cn3cccnc3n2)c1,nt,nt,i,i,nt,nt
O=[N+]([O-])c1ccc(NN=C2CC3CCC2C3)c([N+](=O)[O-])c1 (stereo unspecified),nt,nt,18.4µM,16.4µM,nt,i
CN(C)C/C(Cl)=C(\Cl)c1ccccc1,i,i,5.2µM,5.2µM,i,i
Cn1c(CNC(=O)c2ccccc2)nnc1SCC(=O)Nc1nccs1,i,i,14.6µM,?,i[10 µM],i
CCc1ccc(CN2CCC(Oc3cc(C(=O)NC4CC4)ccc3OC)CC2)cc1,nt,nt,i,15µM,nt,i
Cc1csc(CN(C)C(=O)CC2C(=O)NCCN2Cc2ccccc2C)n1 (stereo unspecified),nt,nt,i,?,nt,i
CC1CCCC(C)N1C(=S)SCC(=O)O (stereo unspecified),i,i,i,i,i,i
SMILES,RORgamma inh,ELG1 repair inh,DT40 TDP1 CPT,DT40 TDP1 no CPT,Gal4-VP16 FLuc,IL1B secr inh
Cn1cnnc1SCC(=O)Nc1ccc(S(N)(=O)=O)cc1,i,i,i,i,i,i
CCn1c(C(=O)N2CCC(C(=O)NCc3ccc(OC)cc3)CC2)cc2sccc21,?,i,?,i,i,i
O=C(NCc1cccnc1)/C(=C/c1ccc(-c2cccc(Cl)c2)o1)S(=O)(=O)c1ccccc1,11µM,?,?,?,?,-106
Cc1ccc(-n2ncc(C(=O)NCC3CCN(C4CCCC4)C3)c2C2CCN(C(=O)OC(C)(C)C)CC2)cc1C (stereo unspecified),i,i,?,i,i,?
COc1cccc(NC(=O)Cn2c(=O)n(CCc3cccc(C)c3)c(=O)c3ccccc32)c1,nt,nt,i,i,nt,nt
CC1(C)CC(=O)C2=C(C1)c1c(ccc3ccccc13)NC2c1ccc(C(=O)O)cc1 (stereo unspecified),i,i,i,i,i,i
O=C(C1Cc2ccccc2CN1S(=O)(=O)c1cccs1)N1CCCCC1 (stereo unspecified),i,i,i,i,i,i
FC(F)(F)c1ccc(-c2cccc3c2C2CC3CCN2Cc2ccc3c(c2)OCO3)cc1 (stereo unspecified),nt,nt,?,16µM,nt,i
CCCc1cc(=O)n2nc(N3CCC(C(=O)N4CCN(c5cccc(OC)c5)CC4)CC3)sc2n1,i,i,12µM,5.8µM,i,?
O=C(Nc1cccc(F)c1)N1CCCC2(CCN(C(=O)c3ccncc3)CC2)C1,i,nt,0.13µM,0.146µM,i,nt
Cc1cc(O)c2c(c1O)C(=O)C(O)=C(O)C2=O,i,nt,i[9.04 µM],i[9.04 µM],i,nt
c1ccc(N2CCN(c3ncnc4sc5c(c34)CCC5)CC2)cc1,i,16µM,21µM,21µM,i,i
Cc1cccc(NC(=O)c2cc(-c3cc(Cl)ccc3O)n[nH]2)c1,i,?,?,?,i,i
Cc1nc2ncnn2c(C)c1CCC(=O)NCCc1ccccc1,i,i,?,i,i,i
NC(=O)c1ccccc1NC(=O)CCc1ccccc1,i,?,?,?,i,i
COc1ccc(S(=O)(=O)N2C[C@@H](O)COC[C@@H]3O[C@H](CC(=O)NCCCN4CCOCC4)CC[C@H]32)cc1,nt,nt,i,i,nt,i
CCN1CCN(c2nn3c(=O)c4ccccc4nc3c3ccccc23)CC1,i,i,?,16.4µM,i,-58.5
COc1cccc2c1C1COC3C4CC(C(=O)O)C(C(C2)N13)N4C (stereo unspecified),nt,nt,5.17µM,11.6µM,nt,i
Cc1ccc(C2CC(c3cccc(Cl)c3)n3nc(N)nc3N2)cc1 (stereo unspecified),i,i,15µM,18µM,i,i
O=C(Nc1ccc2c(c1)OCCO2)C(C1CC1)n1c(=O)c(-c2ccccc2)nc2ccccc21 (stereo unspecified),nt,nt,i,?,nt,i
CC(=O)N1c2ccccc2CC1C(=O)N1CCN(c2cccc(Cl)c2)CC1 (stereo unspecified),nt,nt,?,i,nt,nt
Cc1ccc(C)c(S(=O)(=O)N2CCN(C(=O)c3ccncc3)CC2)c1,nt,i,i,i,nt,i
COCCn1c(=O)cnc2cnc(Oc3ccc(OC)cc3)nc21,i,nt,i,i,i,nt
O=C(C1CCN(Cc2ccccc2)CC1)N1CCN(C/C=C/c2ccccc2)CC1,i,i,?,23µM,i,?
O=C(c1cc2nc(-c3cccs3)cc(C(F)(F)F)n2n1)N1CCCc2ccccc21,i,?,18µM,?,i,i
O=C(CCCN1C(=O)/C(=C/c2ccco2)SC1=S)Nc1cccc(C(=O)O)c1,i,i,i,i,i,i
